The full data set covers some 8,800 targets. This sample favours those with a hit. About 0.5% of all pairs of compound and target were hits. A number with no mark means an inactive call.
Compound: NCC(=O)Nc1ccc(-n2nc(C(F)(F)F)cc2-c2ccc3c(ccc4ccccc43)c2)cc1
Assay: log2 fold change, soluble protein after heating vs DMSO (PISA); higher = thermal stabilisation; K562 lysate, 10 uM; active = over 0.2 and 3.5 SD of the protein, either way, in both replicates (recomputed)
Method in brief: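 K562 pellets were dounce-homogenised in PBS pH 7.4 containing 1 mM MgCl2, and the crude extract, at 1 mg/mL protein, was exposed to 10 μM compound for 30 min. Aliquots were heated for 3 min across 48°C-58°C, pooled, brought to 0.5% NP-40 at 4°C and spun at 21,000xg for 90 min, with the supernatant taken as soluble protein. TMTpro 16plex LC-MS/MS with equalised channel sums quantified that protein. Values are log-two fold changes in thermal stability relative to solvent controls, taken from duplicates.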

UniProt O95297, sequence (O95297 whole entry, looked up): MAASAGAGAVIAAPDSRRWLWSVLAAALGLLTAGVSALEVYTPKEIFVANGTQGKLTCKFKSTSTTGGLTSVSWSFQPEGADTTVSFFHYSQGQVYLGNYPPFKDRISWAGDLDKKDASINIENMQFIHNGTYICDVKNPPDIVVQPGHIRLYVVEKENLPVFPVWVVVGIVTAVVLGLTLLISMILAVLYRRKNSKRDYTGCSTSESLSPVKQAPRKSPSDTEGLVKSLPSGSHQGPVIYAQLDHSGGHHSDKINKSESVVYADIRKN
UniProt Q08380, sequence (Q08380 whole entry, looked up): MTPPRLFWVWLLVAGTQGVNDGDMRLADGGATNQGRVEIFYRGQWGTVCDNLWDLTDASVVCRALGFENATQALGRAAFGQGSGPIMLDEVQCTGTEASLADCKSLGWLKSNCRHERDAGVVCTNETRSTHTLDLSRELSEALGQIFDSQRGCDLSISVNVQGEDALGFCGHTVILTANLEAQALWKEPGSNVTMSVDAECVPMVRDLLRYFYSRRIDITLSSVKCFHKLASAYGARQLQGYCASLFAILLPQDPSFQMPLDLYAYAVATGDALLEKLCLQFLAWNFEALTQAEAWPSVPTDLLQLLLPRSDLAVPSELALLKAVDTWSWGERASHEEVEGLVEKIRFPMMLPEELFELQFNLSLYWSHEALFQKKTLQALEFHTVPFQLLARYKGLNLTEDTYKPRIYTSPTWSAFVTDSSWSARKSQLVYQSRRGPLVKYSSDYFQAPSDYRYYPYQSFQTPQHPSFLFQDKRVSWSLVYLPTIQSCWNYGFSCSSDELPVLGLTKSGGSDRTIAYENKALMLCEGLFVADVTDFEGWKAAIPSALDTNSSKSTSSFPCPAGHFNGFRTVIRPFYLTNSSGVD
UniProt P14174, sequence (P14174 whole entry, looked up): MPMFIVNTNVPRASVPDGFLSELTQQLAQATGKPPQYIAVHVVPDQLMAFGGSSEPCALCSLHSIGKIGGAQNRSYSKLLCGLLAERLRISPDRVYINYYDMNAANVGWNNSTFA
UniProt P45984, sequence (P45984 whole entry, looked up): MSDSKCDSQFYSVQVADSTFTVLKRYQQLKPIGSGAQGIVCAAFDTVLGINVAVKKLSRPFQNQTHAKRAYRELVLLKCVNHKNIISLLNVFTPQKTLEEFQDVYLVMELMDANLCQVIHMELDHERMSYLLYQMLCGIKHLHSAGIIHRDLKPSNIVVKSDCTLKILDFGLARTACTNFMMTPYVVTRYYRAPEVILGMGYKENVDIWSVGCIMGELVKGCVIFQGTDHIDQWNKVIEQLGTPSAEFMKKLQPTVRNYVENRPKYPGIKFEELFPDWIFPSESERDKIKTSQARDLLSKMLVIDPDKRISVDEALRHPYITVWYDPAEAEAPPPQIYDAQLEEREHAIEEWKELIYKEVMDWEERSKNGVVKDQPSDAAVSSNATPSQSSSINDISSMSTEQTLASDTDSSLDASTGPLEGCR
UniProt Q96G25, sequence (Q96G25 whole entry, looked up): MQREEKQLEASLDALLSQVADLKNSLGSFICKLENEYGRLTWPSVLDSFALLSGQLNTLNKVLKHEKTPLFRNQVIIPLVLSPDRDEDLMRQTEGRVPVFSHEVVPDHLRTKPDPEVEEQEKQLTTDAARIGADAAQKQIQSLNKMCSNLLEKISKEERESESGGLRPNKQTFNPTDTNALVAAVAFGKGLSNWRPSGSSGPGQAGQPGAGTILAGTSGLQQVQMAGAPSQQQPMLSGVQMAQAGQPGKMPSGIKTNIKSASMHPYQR
UniProt Q15031, sequence (Q15031 whole entry, looked up): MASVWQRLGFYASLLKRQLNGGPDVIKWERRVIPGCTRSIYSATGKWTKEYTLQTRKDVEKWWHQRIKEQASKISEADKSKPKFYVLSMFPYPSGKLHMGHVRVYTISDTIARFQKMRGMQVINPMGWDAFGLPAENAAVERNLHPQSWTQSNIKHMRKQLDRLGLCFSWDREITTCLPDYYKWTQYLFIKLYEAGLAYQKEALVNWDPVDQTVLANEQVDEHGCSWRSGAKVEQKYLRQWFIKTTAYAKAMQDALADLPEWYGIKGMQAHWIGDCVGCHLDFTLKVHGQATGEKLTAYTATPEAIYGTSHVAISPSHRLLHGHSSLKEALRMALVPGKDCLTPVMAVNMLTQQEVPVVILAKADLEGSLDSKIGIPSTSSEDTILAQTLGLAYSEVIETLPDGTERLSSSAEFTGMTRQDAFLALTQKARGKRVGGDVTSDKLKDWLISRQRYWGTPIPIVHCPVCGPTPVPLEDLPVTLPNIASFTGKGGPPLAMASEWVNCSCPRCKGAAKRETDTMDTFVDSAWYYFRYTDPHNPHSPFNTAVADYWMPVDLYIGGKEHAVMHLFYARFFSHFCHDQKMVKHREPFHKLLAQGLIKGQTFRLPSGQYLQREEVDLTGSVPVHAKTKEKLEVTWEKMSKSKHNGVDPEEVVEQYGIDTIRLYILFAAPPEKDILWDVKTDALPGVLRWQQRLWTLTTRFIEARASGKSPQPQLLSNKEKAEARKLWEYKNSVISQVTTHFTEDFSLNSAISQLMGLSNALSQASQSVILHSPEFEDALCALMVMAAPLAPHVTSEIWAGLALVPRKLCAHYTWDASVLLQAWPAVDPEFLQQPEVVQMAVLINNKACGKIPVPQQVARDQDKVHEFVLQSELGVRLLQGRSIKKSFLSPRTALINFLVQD
UniProt Q13015, sequence (Q13015 whole entry, looked up): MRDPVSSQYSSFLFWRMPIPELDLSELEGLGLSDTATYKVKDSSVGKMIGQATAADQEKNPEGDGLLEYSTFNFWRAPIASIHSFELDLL
UniProt P40692, sequence (P40692 whole entry, looked up): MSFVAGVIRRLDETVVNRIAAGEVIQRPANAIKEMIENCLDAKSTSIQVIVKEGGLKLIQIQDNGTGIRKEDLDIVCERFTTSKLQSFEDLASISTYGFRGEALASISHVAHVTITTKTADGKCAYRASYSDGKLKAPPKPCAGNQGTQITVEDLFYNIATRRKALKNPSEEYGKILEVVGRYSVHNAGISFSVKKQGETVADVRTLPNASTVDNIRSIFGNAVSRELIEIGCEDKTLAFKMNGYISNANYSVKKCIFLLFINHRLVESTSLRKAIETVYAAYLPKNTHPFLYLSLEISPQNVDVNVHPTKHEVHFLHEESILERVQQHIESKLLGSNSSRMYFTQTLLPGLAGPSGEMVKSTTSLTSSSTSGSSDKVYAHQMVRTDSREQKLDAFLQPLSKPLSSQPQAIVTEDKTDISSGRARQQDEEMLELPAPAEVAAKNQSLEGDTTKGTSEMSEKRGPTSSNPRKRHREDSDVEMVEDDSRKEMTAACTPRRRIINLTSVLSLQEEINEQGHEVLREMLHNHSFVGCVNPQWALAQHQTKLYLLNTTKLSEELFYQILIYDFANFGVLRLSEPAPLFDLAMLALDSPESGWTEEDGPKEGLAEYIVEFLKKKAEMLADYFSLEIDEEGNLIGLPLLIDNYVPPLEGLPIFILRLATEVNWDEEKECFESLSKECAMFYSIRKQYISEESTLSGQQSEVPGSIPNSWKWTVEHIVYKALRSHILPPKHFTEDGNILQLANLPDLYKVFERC
UniProt Q9P2J5, sequence (Q9P2J5 whole entry, looked up): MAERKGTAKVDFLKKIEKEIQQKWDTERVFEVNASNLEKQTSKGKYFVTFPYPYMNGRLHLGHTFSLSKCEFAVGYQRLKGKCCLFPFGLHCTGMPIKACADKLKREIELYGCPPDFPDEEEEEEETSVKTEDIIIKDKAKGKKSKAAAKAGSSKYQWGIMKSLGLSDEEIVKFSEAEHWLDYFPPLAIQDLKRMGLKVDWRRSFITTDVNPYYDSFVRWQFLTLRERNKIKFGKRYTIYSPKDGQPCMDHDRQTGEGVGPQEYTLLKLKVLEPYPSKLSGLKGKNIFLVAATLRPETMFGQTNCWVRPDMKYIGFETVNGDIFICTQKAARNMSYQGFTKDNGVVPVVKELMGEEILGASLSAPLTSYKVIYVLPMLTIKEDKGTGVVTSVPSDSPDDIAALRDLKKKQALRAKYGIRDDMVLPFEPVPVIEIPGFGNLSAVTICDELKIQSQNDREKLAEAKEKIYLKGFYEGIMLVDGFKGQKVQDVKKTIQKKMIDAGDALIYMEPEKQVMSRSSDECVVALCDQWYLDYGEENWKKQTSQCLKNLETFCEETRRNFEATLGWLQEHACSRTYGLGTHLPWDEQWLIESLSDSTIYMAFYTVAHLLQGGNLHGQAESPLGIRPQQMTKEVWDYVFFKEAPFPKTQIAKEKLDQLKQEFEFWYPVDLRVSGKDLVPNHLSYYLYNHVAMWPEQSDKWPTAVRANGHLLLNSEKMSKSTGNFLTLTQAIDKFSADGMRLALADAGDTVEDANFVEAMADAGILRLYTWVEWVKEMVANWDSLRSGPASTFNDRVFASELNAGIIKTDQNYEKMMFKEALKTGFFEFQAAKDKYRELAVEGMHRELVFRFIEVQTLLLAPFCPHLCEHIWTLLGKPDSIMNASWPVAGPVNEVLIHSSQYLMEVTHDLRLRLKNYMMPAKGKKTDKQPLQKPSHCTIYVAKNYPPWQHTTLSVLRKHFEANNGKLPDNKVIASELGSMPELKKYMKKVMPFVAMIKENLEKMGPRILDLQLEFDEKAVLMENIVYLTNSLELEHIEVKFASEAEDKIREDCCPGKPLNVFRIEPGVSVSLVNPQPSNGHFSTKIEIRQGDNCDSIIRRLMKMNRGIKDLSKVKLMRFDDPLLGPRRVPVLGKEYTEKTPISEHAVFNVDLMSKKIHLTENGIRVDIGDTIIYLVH
UniProt Q9NX58, sequence (Q9NX58 whole entry, looked up): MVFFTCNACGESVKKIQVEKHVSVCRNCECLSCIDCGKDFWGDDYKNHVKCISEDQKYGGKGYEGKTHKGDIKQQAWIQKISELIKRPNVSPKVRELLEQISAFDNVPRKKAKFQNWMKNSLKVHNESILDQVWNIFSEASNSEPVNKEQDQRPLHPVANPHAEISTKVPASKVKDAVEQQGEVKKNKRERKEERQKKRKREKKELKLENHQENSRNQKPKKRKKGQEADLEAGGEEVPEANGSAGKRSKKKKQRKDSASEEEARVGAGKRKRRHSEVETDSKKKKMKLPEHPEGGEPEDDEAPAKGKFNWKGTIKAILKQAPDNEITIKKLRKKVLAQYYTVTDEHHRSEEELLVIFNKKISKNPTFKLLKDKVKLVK

| Target | log2 fold change |
| --- | --- |
| MITD1 (UniProt Q8WV92) | 0.01 |
| LYRM4 (UniProt Q9HD34) | 0.01 |
| LSG1 (UniProt Q9H089) | -0.074 |
| MED8 isoform 2 (UniProt Q96G25) | 0.019 |
| LARP4B (UniProt Q92615) | 0.019 |
| MPDZ (UniProt O75970) | 0.058 |
| LGALS3BP (UniProt Q08380) | 0.153 |
| MCMBP (UniProt Q9BTE3) | -0.01 |
| MIPEP (UniProt Q99797) | 0.005 |
| MED17 (UniProt Q9NVC6) | -0.051 |
| MLH1 (UniProt P40692) | 0.04 |
| LIG4 (UniProt P49917) | -0.041 |
| MPZL1 (UniProt O95297) | -0.059 |
| MAPK9 (UniProt P45984) | -0.008 |
| MAP2K7 isoform 4 (UniProt O14733) | 0.009 |
| MFF isoform 2 (UniProt Q9GZY8) | 0.003 |
| LYAR (UniProt Q9NX58) | 0.011 |
| MECR (UniProt Q9BV79) | -0.037 |
| MAPKAPK3 (UniProt Q16644) | -0.063 |
| MAP3K4 (UniProt Q9Y6R4) | -0.025 |

| Target | log2 fold change |
| --- | --- |
| MAST4 (UniProt O15021) | -0.073 |
| MINDY1 isoform 3 (UniProt Q8N5J2) | -0.097 |
| LYSMD3 (UniProt Q7Z3D4) | 0.01 |
| LARS2 (UniProt Q15031) | -0.062 |
| MCCC1 (UniProt Q96RQ3) | 0.028 |
| MIF (UniProt P14174) | 0.048 |
| LAMP1 (UniProt P11279) | 0.007 |
| MED12 isoform 2 (UniProt Q93074) | 0.003 |
| MAP4 (UniProt E7EVA0) | -0.044 |
| MED10 (UniProt Q9BTT4) | -0.001 |
| KLC2 (UniProt Q9H0B6) | 0.01 |
| LRWD1 (UniProt Q9UFC0) | -0.022 |
| MBD2 (UniProt Q9UBB5) | 0.018 |
| LARS (UniProt Q9P2J5) | -0.021 |
| MON2 isoform 5 (UniProt Q7Z3U7) | 0.021 |
| MAD2L1BP isoform 3 (UniProt Q15013) | -0.026 |
| MLLT11 (UniProt Q13015) | 0.08 |
| LIG3 (UniProt P49916) | -0.061 |
| LIMS1 isoform 3 (UniProt P48059) | -0.022 |
